Among all 2,100 compounds or so, about 650 (31%) were called active. About 16% were inconclusive and are not listed. The list shows a part of the results. Unmarked numbers belong to inactive results. The call rests on the fitted dose curve; in most records, active means well fitted inhibition curve with a large enough effect; inconclusive means small, poorly fitted or top-dose-only effect; inactive means flat fitted curve, though single readings scatter.
Test: qHTS for inhibitors of Vif-A3G interactions: Cherry picks; further: nearly all actives have a fitted effect of over 80% in size; on activity, negative = fluorescence increase: % of control where 0% means no effect
Details: HeLa A3G-eYFP + Vif (tagged APOBEC3G with the HIV-1 protein that degrades it), 24 h; Potency: eYFP fluorescence increase; series mostly up to 36.9 µM; activity, negative = fluorescence increase: at the top concentration
How it was run: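 HeLa cells stably expressing A3G-eYFP and Vif, cultured overnight then exposed to compounds at several concentrations for 24 hours at 37 C, 5% CO2; cellular yellow fluorescence (488 nm ex, 500-530 nm em) imaged on Acumen, MG132 positive control.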
Potency means the concentration at half of the fitted maximal effect.

Row | Compound | activity, negative = fluorescence increase | Potency
1 | COc1ccc(OC)c(Nc2nc(-c3ccncc3)nc3ccccc23)c1 | 1.83% | –
2 | O=C(N/N=C/c1ccc2c(c1)OCO2)c1ccc2c(c1)OCCO2 | -9.25% | –
3 | COc1cccc(Sc2ccccc2/C=N/NC(N)=O)c1 | -2.6% | –
4 | CC(=O)Nc1ccc(-c2ccnc3c2CC(C(=O)Nc2cccc(N(C)C)c2)O3)cc1 (centres undefined) | -0.193% | –
5 | Cc1cc2nc(-c3ccc(SCC(=O)Nc4ccc(S(=O)(=O)N5CCCC5)cc4)nc3)[nH]c2cc1C | -11% [at 46.1 µM] | –
6 | O=C(O)c1ccccc1/C=N/Nc1ccc(S(=O)(=O)N2CCOCC2)cc1[N+](=O)[O-] | -3.49% | –
7 | N#C/C(=C\c1ccc(Cl)cc1)c1nc2ncccc2[nH]1 | -4.68% | –
8 | C=C(C)CNC(=S)N/N=C1\CCCCc2ccccc21 | -2.89% [at 46.1 µM] | –
9 | Cc1ccc2nc(/C(C#N)=C/c3ccc(-c4ccc(C(=O)OC(C)C)cc4)o3)[nH]c2c1 | – | 6.51 µM (active)
10 | Cc1cccc(/C=C/C(=O)c2ccc([N+](=O)[O-])o2)c1 | -10.1% | –
11 | Cc1cc([N+](=O)[O-])ccc1-c1ccc(/C=N/NC(=O)c2ccc(Br)o2)o1 | – | 16.4 µM (active)
12 | Cc1ccc(N2C(=O)CS/C2=C(\C(Cl)=C(Cl)Cl)[N+](=O)[O-])cc1 | 9.88% [at 46.1 µM] | –
13 | CS(=O)(=O)Nc1cccc(C2=NN(S(C)(=O)=O)C(c3ccc4c(c3)OCO4)C2)c1 (centres undefined) | -7.77% | –
14 | O=C(c1ccccc1)C1C(=O)c2ccccc2C1=O | 11.2% [at 46.1 µM] | –
15 | COc1ccccc1C(=O)NC(=S)Nc1ccc(NC(=O)c2ccco2)cc1 | 0.442% | –
16 | CN(C)S(=O)(=O)c1ccc(N2CCCC2)c(C(=O)N2CCN(S(=O)(=O)c3ccc(F)c(F)c3)CC2)c1 | -0.607% | –
17 | O=C1c2ccccc2C(=O)c2c(/C=C/N3CCCCC3)ccnc21 | – | 18.4 µM (active)
18 | COc1cccc(/C=N/n2c(C3CCCCC3)n[nH]c2=S)c1O | 8.61% [at 46.1 µM] | –
19 | C(=C\c1ccco1)/C1=NN(c2ccccc2)C(c2ccco2)C1 (centres undefined) | – | 23.1 µM (active)
20 | CC(=O)Nc1ccc(-c2ccnc3c2CC(C(=O)NCc2cccc(Cl)c2)O3)cc1 (centres undefined) | -14.7% | –
21 | COc1ccc(NC(=O)c2c(C)noc2-c2snnc2C)cc1 | -5.1% | –
22 | CCCNc1c(F)c(F)c2c(C)c3ccccc3nc2c1F | – | 17.7 µM (active)

Row | Compound | activity, negative = fluorescence increase | Potency
23 | CN1C2CCC1/C(=C/c1cccn1C)C(=O)/C2=C\c1cccn1C | – | 18.4 µM (active)
24 | COc1ccc2nc(SCC(=O)N3CC(=O)Nc4ccccc43)c(C#N)cc2c1 | – | 23.1 µM (active)
25 | O=[N+]([O-])c1ccccc1S(=O)(=O)Nc1ccc(-c2ccc(N3CCOCC3)nn2)cc1 | – | 23.1 µM (active)
26 | COc1ccc(S(=O)(=O)N2N=C(C)Oc3ccccc3C2=O)cc1 | -6.59% | –
27 | COc1cc2cc(-c3ccc(OC)c(OC)c3C)nc(N)c2cc1OC | -18.8% | –
28 | Cc1c(C(=O)OC2CCCCC2)[nH]c2c1C(=O)CC(c1ccccc1Cl)C2 (centres undefined) | -1.35% [at 46.1 µM] | –
29 | Fc1ccc(-c2cnn3c(-c4cccs4)ccnc23)cc1 | – | 12.5 µM (active)
30 | COc1cc(C(=O)Nc2nnc(Cc3ccccc3)s2)cc(OC)c1OC | -5.09% | –
31 | S=C(NC1CCCCC1)N(CCc1ccccc1)CCc1ccccc1 | -9.72% [at 46.1 µM] | –
32 | COc1ccccc1/C=C/C=N/NC(=O)c1cc(-c2ccc(C)o2)[nH]n1 | -6.92% | –
33 | O=C(CSc1n[nH]c(-c2ccccn2)n1)Nc1ccc(Cl)cc1 | 3.07% [at 46.1 µM] | –
34 | COC(=O)c1sc(-c2cccs2)cc1NC(=O)/C=C/C(=O)O | 4.29% | –
35 | COc1ccc(C(=O)c2ccc(OC)c(OC)c2OC)cc1 | -6.12% | –
36 | COc1ccc2nccc(/C=C/c3ccc(N(C)C)cc3)c2c1 | – | 18.4 µM (active)
37 | COCCCN(C(C)=O)c1nc(-c2ccc(OC)cc2)cs1 | -3.78% | –
38 | CCCN1C(=O)/C(=C\C=C2\N(CC)c3ccccc3C2(C)C)SC1=S | – | 3.26 µM (active)
39 | COc1cccc(C(=O)Nc2ccc(N3CCCC3)cc2)c1 | -6.33% | –
40 | N#Cc1cccc(NC(=O)CSc2ccc3c4c(cccc24)C(=O)c2ccccc2-3)c1 | – | 6.51 µM (active)
41 | COc1ccc(OC)c(NC(=O)Cn2cnc3onc(-c4ccc(Cl)cc4)c3c2=O)c1 | 2.25% [at 46.1 µM] | –
42 | O=C(N/N=C/c1ccc([N+](=O)[O-])o1)c1sc2ccccc2c1Cl | – | 18.4 µM (active)
43 | Cc1ccc(Cl)cc1NC(=O)Nc1cn(CC(C)C)c(=O)c2ccccc12 | 0.562% [at 46.1 µM] | –
44 | O=C(NN(c1ccccc1)c1ccccc1)c1ccc([N+](=O)[O-])o1 | -13.6% | –

Row | Compound | activity, negative = fluorescence increase | Potency
45 | COC(=O)c1c(-c2ccccc2Cl)noc1/C=C/N(C)C | 0.705% | –
46 | O=S(=O)(Nc1nc2ccccc2nc1N1CCN(c2ccccc2)CC1)c1ccc(F)cc1 | -15.1% [at 46.1 µM] | –
47 | COc1ccc2nc(SCC(C)=O)c(C#N)cc2c1 | – | 3.26 µM (active)
48 | O=C1c2cccc3c(N4CCCCC4)ccc(c23)C(=O)N1CCO | – | 17.7 µM (active)
49 | CCN(CC)c1ccc(NC(=O)c2ccc(=O)[nH]c2)cc1S(=O)(=O)Nc1ccccc1OC | -11.6% | –
50 | Cc1ccc(C=Nc2ccccc2C(N)=O)s1 | -5.29% | –
51 | COCCNC(=S)N/N=C(\C)c1ccc(OC(F)F)cc1 | -1.7% [at 46.1 µM] | –
52 | O=C(NC(=S)N1CCN(C2CCCCC2)CC1)c1ccccc1 | 13.5% [at 46.1 µM] | –
53 | COc1ccccc1N1C(=O)C2C(C(=O)c3ccccc3)=NN(c3ccc(C)cc3)C2C1=O (centres undefined) | -26.3% | –
54 | CCN(CC)c1ccc2c(cc1=O)[C@@H](NC)CCc1cc(OC)c(OC)c(OC)c1-2 | -19.2% | –
55 | COc1cc2c(cc1OC)C(C)N(C(=O)c1cc(C)on1)CC2 (centres undefined) | -1.83% | –
56 | CCOC(=O)c1c(C)[nH]c(C(=O)N/N=C/c2cccc(OC)c2)c1C | -2.35% | –
57 | COc1ccc(C(=O)N/N=C/c2ccccc2OC(=O)c2ccccc2)cc1 | -1.22% | –
58 | CCN1CCc2c(sc(NC(=O)c3ccc(S(=O)(=O)N(CC)c4ccccc4)cc3)c2C(N)=O)C1 | – | 17.7 µM (active)
59 | COc1ccc(NC(=O)C2(C)Cc3c(-c4cccc(C(N)=O)c4)ccnc3O2)cc1 (centres undefined) | -5.15% | –
60 | Nc1c(C(=O)C2CC2)sc2nc(-c3cccs3)cc(C(F)(F)F)c12 | – | 2.31 µM (active)
61 | COc1ccc(C(=O)NC(=S)NCc2cccnc2)cc1Cl | 10.5% [at 46.1 µM] | –
62 | Cc1ccc(C(=O)NC(=C(Cl)Cl)S(=O)(=O)c2ccccc2)cc1 | -9.1% | –
63 | O=C(CSc1nc2ccc(Nc3nc(N4CCOCC4)nc(N4CCOCC4)n3)cc2s1)Nc1ccccc1F | – | 5.8 µM (active)
64 | O=C(/C=C/c1ccccc1)Nc1ncn[nH]1 | -2.53% | –
